# PubChem BioAssay (EPA / NIEHS)
# Active and inactive are the calls of the source. The calls were made as follows: active = hit-call score of the fitted dose curve at least 0.9, where 1 is the maximum; inactive = score below 0.9.
# Read-out: E-selectin (Homo sapiens) (UniProt P16581)
# Assay: BSK_3C_Eselectin: BioMAP Diversity Plus: 3C Assay for Eselectin Biomarker Activity (AID 2283015)
# Conditions: primary human endothelial cells (HUVEC); actives raise or lower the signal
# Procedure: BSK_3C is a cell-based, multiplexed-readout assay that uses umbilical vein endothelium, a human vascular primary cell, with measurements taken at 24 hours after chemical dosing in a 96-well plate.BSK_3C_Eselectin is an assay component measured in the BSK_3C assay. It measures E-selectin antibody related to regulation of gene expression using ELISA technology.Data from the assay component BSK_3C_Eselectin was analyzed into 1 assay endpoint. This assay endpoint, BSK_3C_Eselectin, was analyzed with bidirectional fitting relative to DMSO as the negative control and baseline of activity. Using a type of binding reporter, gain or loss-of-signal activity can be used to understand changes in the signaling as they relate to the gene SELE. Furthermore, this assay endpoint can be referred to as a primary readout, because this assay has produced multiple assay endpoints where this one serves a signaling function. To generalize the intended target to other relatable targets, this assay endpoint is annotated to the cell adhesion molecules intended target family, where the subfamily is selectins.
# The levels of cell surface (or secreted, indicated by the prefix "s") biomarker endpoints were measured by ELISA. Overt cytotoxicity to cells in confluent adherent cultures (all systems other than the BT system) was assessed by measuring total protein levels using sulforhodamine B (SRB) staining in parallel cultures at the time of biomarker measurements, indicated as SRB endpoints. For proliferation assays for adherent cell types, individual cell types are cultured at sub-confluence and relative cell numbers quantified by SRB staining at time points optimized for each system (48 h: 3C and CASM3C systems; 72 h: BT and HDF3CGF systems; 96 h: SAg system). SRB was performed by staining cells with 0.1% SRB after fixation with 10% TCA and reading wells at 560 nm.Viability and proliferation of PBMC (T cells) was quantified by Alamar Blue reduction for the SAg and BT systems. For PBMC viability (referred to as PBMC Cytotoxicity within the assay endpoint names), cells were plated (75,000/well in a 96-well plate) and then chemical samples added for 1 h before addition of activators, SEB and TSST-1 (20 ng/mL final concentration each). Cells were incubated for 90 h. Then, Alamar Blue (20 uL/well) (Invitrogen, Cat DAL1100) was added for 6 h, and the plates were read with a fluorescence microplate reader at 546/580 nm (excitation/emission). For PBMC proliferation, cells were plated and activated as above but incubated for only 16 h prior to addition of Alamar Blue. Plates were read after 6 h.
# Sequence of E-selectin (Homo sapiens) (P16581 whole entry, looked up): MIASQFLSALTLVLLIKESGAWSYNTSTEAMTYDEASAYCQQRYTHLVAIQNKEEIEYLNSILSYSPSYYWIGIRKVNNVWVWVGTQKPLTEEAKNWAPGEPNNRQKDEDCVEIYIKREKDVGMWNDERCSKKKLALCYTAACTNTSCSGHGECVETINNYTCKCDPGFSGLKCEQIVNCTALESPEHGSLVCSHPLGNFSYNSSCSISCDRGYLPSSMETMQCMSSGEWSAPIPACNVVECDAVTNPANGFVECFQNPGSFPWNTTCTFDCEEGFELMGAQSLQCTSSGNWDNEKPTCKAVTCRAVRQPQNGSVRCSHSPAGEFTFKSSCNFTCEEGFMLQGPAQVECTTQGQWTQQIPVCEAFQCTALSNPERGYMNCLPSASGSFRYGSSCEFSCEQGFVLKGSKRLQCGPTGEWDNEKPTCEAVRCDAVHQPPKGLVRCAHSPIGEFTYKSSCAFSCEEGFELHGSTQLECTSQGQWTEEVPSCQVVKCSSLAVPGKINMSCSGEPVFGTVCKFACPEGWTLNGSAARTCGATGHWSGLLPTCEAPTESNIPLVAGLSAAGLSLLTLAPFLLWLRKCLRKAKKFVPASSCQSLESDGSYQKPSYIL
Compound,AC50,outcome
CCOC(=O)CC(=O)CCl,20 µM (active),–
CCCCN(CCCC)C(=S)[S-].CCCCN(CCCC)C(=S)[S-].[Ni+2],–,inactive
Cc1ccccc1OP(=O)(Oc1ccccc1)Oc1ccccc1,20 µM (active),–
CC(C)(C)c1ccccc1O,–,inactive
Cc1cc(C)cc(C)c1,–,inactive
CCCCCCCCCCCCN(C)C,–,inactive
O=C(Cc1ccccc1)OCCc1ccccc1,–,inactive
OC(Cc1ccccc1Cl)(Cn1cncn1)C1(Cl)CC1 (stereo not given),–,inactive
O=S(=O)(C(Cl)(Cl)Cl)C(Cl)(Cl)Cl,1.86 µM (active),–
Oc1c(Cl)cc(Cl)cc1Cl,–,inactive
Cc1cc(C(C)(C)c2ccc(O)c(C)c2)ccc1O,15.8 µM (active),–
Cc1cc(Cl)ccc1N,–,inactive
CCC(C)(C#N)N=NC(C)(C#N)CC (stereo not given),–,inactive
N#CCCC(Br)(C#N)CBr (stereo not given),10.6 µM (active),–
N#Cc1cccnc1,–,inactive
CC(C)O.CC(C)O.OCCN(CCO)CCO.OCCN(CCO)CCO.[Ti],–,inactive
CCOP(=S)(OCC)SCS(=O)(=O)C(C)(C)C,–,inactive
CC(C)=CC1C(C(=O)OCc2cccc(Oc3ccccc3)c2)C1(C)C (stereo not given),2.62 µM (active),–
CCN(CC)C(=O)C(Cl)=C(C)OP(=O)(OC)OC,–,inactive
OCCCCO,–,inactive

Compound,AC50,outcome
O=[N+]([O-])c1ccc(Nc2ccccc2)cc1,–,inactive
CCOC(=O)CCN(SN(C)C(=O)Oc1cccc2c1OC(C)(C)C2)C(C)C,20 µM (active),–
Oc1cccc(-c2ccccc2)c1,32 µM (active),–
c1ccc(-c2cccc(-c3ccccc3)c2)cc1,11.4 µM (active),–
Clc1cccc(Cl)c1,–,inactive
O=C(O)C1(c2ccc3c(c2)OC[C@H](Cc2ccc(-c4ccccc4)cc2)[C@H]3O)CCCC1,24.9 µM (active),–
Nc1ccc(N)cc1,–,inactive
CC(C=O)Cc1ccc2c(c1)OCO2 (stereo not given),–,inactive
Cc1cccc(OP(=O)(Oc2cccc(C)c2)Oc2cccc(C)c2)c1,–,inactive
CCOC(=O)C(SP(=S)(OC)OC)c1ccccc1 (stereo not given),–,inactive
O=C(N[C@H]1CN2CCC1CC2)c1ccc2c(c1)OCCO2,–,inactive
Oc1c(Br)cc(Br)cc1Br,27.2 µM (active),–
COCC(=O)N(c1c(C)cccc1C)[C@H](C)C(=O)OC,–,inactive
O=C(CCl)NCO,–,inactive
CCOP(=O)(OCC)OC(=CCl)c1ccc(Cl)cc1Cl,29.2 µM (active),–
CCOP(=O)(OCC)SCCSCC,–,inactive
C#CCOC(=O)/C=C(C)/C=C/CC(C)CCCC(C)C (stereo not given),6.38 µM (active),–
Clc1cccc(Cl)c1Cl,–,inactive
OC(Cc1ccccc1Cl)(Cn1[nH]cnc1=S)C1(Cl)CC1 (stereo not given),20 µM (active),–
COc1ccccc1N,–,inactive
